In PubChem BioAssay one finds viability and Her2 level data, which are given here for 40 molecules.

Each structure is given as a SMILES string. Activity calls are given as the source filed them.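 The calls were made as follows: active = Her2 level under about 52% in both replicate screens, with viability over 70% of control (limit read from the data); inconclusive = Her2 under the limit in one screen only, or viability under 70%; inactive = Her2 level above the set limit.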

Receptor tyrosine-protein kinase erbB-2 (Homo sapiens), sequence (P04626 whole entry, looked up): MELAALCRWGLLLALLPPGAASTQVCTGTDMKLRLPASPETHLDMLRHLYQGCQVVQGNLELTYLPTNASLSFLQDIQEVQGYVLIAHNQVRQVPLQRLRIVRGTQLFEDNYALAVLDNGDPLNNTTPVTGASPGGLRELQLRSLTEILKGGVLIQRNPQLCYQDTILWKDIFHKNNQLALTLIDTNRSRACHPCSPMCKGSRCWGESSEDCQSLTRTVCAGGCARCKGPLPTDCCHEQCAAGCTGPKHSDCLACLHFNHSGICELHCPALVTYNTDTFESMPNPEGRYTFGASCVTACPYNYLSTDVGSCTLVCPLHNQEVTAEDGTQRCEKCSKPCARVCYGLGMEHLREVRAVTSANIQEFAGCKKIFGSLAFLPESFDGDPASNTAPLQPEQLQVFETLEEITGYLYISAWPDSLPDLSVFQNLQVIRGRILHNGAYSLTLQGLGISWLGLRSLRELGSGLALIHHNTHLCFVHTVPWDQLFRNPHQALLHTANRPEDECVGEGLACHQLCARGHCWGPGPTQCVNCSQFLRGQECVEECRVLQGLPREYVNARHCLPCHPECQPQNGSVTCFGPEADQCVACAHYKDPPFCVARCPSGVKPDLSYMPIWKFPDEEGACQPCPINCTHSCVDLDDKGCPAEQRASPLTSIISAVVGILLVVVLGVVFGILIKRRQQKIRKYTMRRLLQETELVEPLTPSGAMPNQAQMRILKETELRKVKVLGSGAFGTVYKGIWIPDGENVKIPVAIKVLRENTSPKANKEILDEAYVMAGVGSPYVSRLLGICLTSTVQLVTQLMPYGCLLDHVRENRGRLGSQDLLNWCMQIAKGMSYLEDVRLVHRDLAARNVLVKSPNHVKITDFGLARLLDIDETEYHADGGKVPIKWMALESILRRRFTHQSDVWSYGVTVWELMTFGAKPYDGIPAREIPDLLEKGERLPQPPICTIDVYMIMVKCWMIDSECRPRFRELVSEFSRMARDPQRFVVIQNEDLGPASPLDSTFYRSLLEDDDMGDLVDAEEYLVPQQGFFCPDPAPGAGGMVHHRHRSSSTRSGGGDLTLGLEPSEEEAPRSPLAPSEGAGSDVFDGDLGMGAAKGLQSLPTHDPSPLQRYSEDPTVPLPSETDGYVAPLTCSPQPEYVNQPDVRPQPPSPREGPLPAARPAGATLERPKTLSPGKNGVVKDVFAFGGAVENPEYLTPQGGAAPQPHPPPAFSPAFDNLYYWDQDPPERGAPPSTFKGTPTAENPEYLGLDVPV

Test system in the first assay: not listed separately
Put plainly: Her2 expression decrease, cell viability multiplex – SKBR3 breast tumor cells, AlphaScreen, ATP viability, primary screen (AID 461).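 As to Her2 level: lower value means less Her2 protein in the cells.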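 As to viability: percent of carrier control wells set as 100% viability.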 Particulars: SKBR3 Her2 protein level, 18-24 h, measured here: SKBR3 viability, ATP luminescence, at 10 µM. On the technique in general: Bead proximity is the source of the signal in Alpha formats.
For the molecule `COc1cccc(-n2ccnc2SCC(=O)N2CCc3ccccc32)c1`, the viability (commonly a read-out of living cells in per cent, often relative to untreated cells) was 94.5%.
The same measure, in the same setting: under `C=CCc1cc(C(=O)N2CCCCC2)ccc1O` stands 104%; under `CCN(CC)c1ccc(-c2nn3c(-c4cccnc4)nnc3s2)cc1`, 91.5%.
Still for that read-out and setting: in the case of `Cc1ccc(NC(=O)CSc2nnc(-c3ccncc3)n2C)cc1C` it was 90%.
Still for that read-out and setting: in the case of `O=C(Nc1ccc(Br)cc1F)c1sccc1-n1cccc1` it was 87.5%; in that of `Cc1nc(CNS(=O)(=O)c2ccc3c(c2)OCCO3)cs1`, 96%.
Consider `CCOC(=O)c1[nH]c(C)c(C(=O)NCC2CCCO2)c1C` (stereo not given), for which the viability was determined as 99%.
The same measure, in the same setting: in the case of `N#CC1=C(N)N(c2ccccc2)C2=C(C(=O)CCC2)C1c1cccs1` (stereo not given) it was 96.5%.
Same read-out and setting: under `COc1cccc(C(=O)n2cnnc2N)c1OC` stands 120%; under `COC(=O)c1cc2oc(C)cc2n1CC(=O)Nc1ccc(C)c(C)c1`, 85.5%; under `O=C(CSCc1cnn(-c2ccccc2)c1-n1cccc1)NCC1CCCO1` (stereo not given), 97.5%.
As for `N=c1c(C(=O)NCc2ccc3c(c2)OCO3)cc2c(=O)n3ccccc3nc2n1Cc1cccnc1`, the viability was 73.5%.
Still for that read-out and setting: in the case of `Cc1cc(Br)ccc1NC(=O)CCN1C(=O)c2ccncc2C1=O` it was 104%; in that of `O=C1N2c3ccccc3CCc3cccc(c32)C1(O)C(F)(F)F` (stereo not given), 94.5%; in that of `Cn1c(SCC(=O)Nc2ccc3c(c2)oc2ccccc23)nnc1-c1ccccc1`, 83%.
Still for that read-out and setting: under `CCOc1ccc(S(=O)(=O)Nc2cccc(Cl)c2)cc1` stands 86%; under `Nn1c(CSc2nc3ccccc3o2)nnc1CSc1nc2ccccc2o1`, 86%; under `CC1=C(C(=O)OC2CCCCC2)C(c2cccnc2)n2ncnc2N1` (stereo not given), 104%.
The same measure, in the same setting: in the case of `COC(=O)c1ccccc1NC(=O)C1CC(=O)N(c2ccccc2)C1` (stereo not given) it was 122%.
Consider `O=C(c1ccc2c(c1)OCCO2)C1CCN(C(=O)c2ccc(F)cc2)CC1`, for which the viability was 102%.
Same read-out and setting: under `Cc1nc(=S)n(-c2ccccc2)[nH]1` stands 104%; under `CC(C)CC(=O)Nc1ccccc1-c1nnn(CC(=O)N2CCOCC2)n1`, 102%; under `O=C(c1ccccc1)N1CCCCC(Sc2nnnn2-c2ccccc2)C1=O` (stereo not given), 89.5%.
The same measure, in the same setting: under `CC(=O)Nc1ccccc1OCc1nnc(-c2cccs2)o1` stands 97%; under `CCOc1ccc(CN2CCN(c3cc(C)nc4c5c(C)cc(C)nc5nn34)CC2)cc1`, 80%; under `CCSc1nnc2c(n1)OC=Nc1ccc(Br)cc1-2`, 92.5%.
`Cc1ccc2nc(SCC(=O)NCc3ccco3)c(C#N)cc2c1`: the viability came to 90.5%.
The same measure, in the same setting: in the case of `CCN(CC)c1ccc2cc(NC(=O)CCC(=O)O)c(=O)oc2c1` it was 89%; in that of `COc1ccc(CN(CC(=O)NCc2ccco2)C(=O)CCC(=O)Nc2nccs2)cc1`, 96%; in that of `CC(=O)c1cccc(NC(=O)N2C3CCC2CC(O)(c2cccnc2)C3)c1` (stereo not given), 102%.
Still for that read-out and setting: in the case of `Cc1nc2scc(-c3cccs3)c2c(=O)n1-n1cccc1` it was 92%; in that of `NC1=NC(c2ccc(Br)cc2)n2c(nc3ccccc32)N1` (stereo not given), 90%; in that of `CSCC[C@@H](Nc1nc(-c2ccccc2)nc2c1oc1ccccc12)C(=O)O`, 91%.
For `Cc1csc(SCC(=O)NC(=O)NCc2ccccc2)n1`, the viability came out at 108%.
Same read-out and setting: under `CCSc1ncc(C#N)c(=O)[nH]1` stands 117%; under `CCSc1nnc(NC(=O)CSc2ncccn2)s1`, 97.5%.
On the same count and under the same terms, under `COc1ccc(N2CCN(CCCNC(=O)C3(S(=O)(=O)c4ccc(Cl)cc4)CC3)CC2)cc1` stands 87.5%.
With `COc1ccc(OC)c(C2=NOC(C(=O)NCCN3CCOCC3)C2)c1` (stereo not given), the viability amounted to 107%.
Same read-out and setting: in the case of `COc1ccc(CN2CC(C(=O)NCc3ccccn3)CC2=O)cc1` (stereo not given) it was 92.5%.
In the case of `c1ccc(-n2ncc3c(N4CCCCC4)ncnc32)cc1`, the viability was determined as 105%.

Another assay has as its target Receptor tyrosine-protein kinase erbB-2 (Homo sapiens) (UniProt P04626). The assay is described as above. To be noted: 18-24 h, at 10 µM, stronger effect = lower value.
Take `COc1cccc(-n2ccnc2SCC(=O)N2CCc3ccccc32)c1`: the Her2 level is 102% (inactive).
Same read-out and setting: in the case of `C=CCc1cc(C(=O)N2CCCCC2)ccc1O` it was 100% (inactive).
Still for that read-out and setting: in the case of `CCN(CC)c1ccc(-c2nn3c(-c4cccnc4)nnc3s2)cc1` it was 64% (inactive); in that of `Cc1ccc(NC(=O)CSc2nnc(-c3ccncc3)n2C)cc1C`, 117% (inactive); in that of `O=C(Nc1ccc(Br)cc1F)c1sccc1-n1cccc1`, 72.5% (inactive).
On the same count and under the same terms, under `Cc1nc(CNS(=O)(=O)c2ccc3c(c2)OCCO3)cs1` stands 142% (inactive); under `CCOC(=O)c1[nH]c(C)c(C(=O)NCC2CCCO2)c1C` (stereo not given), 92% (inactive).
As for `N#CC1=C(N)N(c2ccccc2)C2=C(C(=O)CCC2)C1c1cccs1` (stereo not given), the Her2 level was 97.5% (inactive).
On the same count and under the same terms, under `COc1cccc(C(=O)n2cnnc2N)c1OC` stands 88.5% (inactive); under `COC(=O)c1cc2oc(C)cc2n1CC(=O)Nc1ccc(C)c(C)c1`, 83% (inactive).
Take `O=C(CSCc1cnn(-c2ccccc2)c1-n1cccc1)NCC1CCCO1` (stereo not given): the Her2 level is 85% (inactive).
Still for that read-out and setting: in the case of `N=c1c(C(=O)NCc2ccc3c(c2)OCO3)cc2c(=O)n3ccccc3nc2n1Cc1cccnc1` it was 68% (inactive); in that of `Cc1cc(Br)ccc1NC(=O)CCN1C(=O)c2ccncc2C1=O`, 113% (inactive).
Still for that read-out and setting: in the case of `O=C1N2c3ccccc3CCc3cccc(c32)C1(O)C(F)(F)F` (stereo not given) it was 90.5% (inactive); in that of `Cn1c(SCC(=O)Nc2ccc3c(c2)oc2ccccc23)nnc1-c1ccccc1`, 75.5% (inactive).
Turning to `CCOc1ccc(S(=O)(=O)Nc2cccc(Cl)c2)cc1`, the Her2 level was 74.5% (inactive).
As for `Nn1c(CSc2nc3ccccc3o2)nnc1CSc1nc2ccccc2o1`, the Her2 level was 94.5% (inactive).
Same read-out and setting: in the case of `CC1=C(C(=O)OC2CCCCC2)C(c2cccnc2)n2ncnc2N1` (stereo not given) it was 66.5% (inactive).
On the same count and under the same terms, in the case of `COC(=O)c1ccccc1NC(=O)C1CC(=O)N(c2ccccc2)C1` (stereo not given) it was 96% (inactive).
The same measure, in the same setting: under `O=C(c1ccc2c(c1)OCCO2)C1CCN(C(=O)c2ccc(F)cc2)CC1` stands 111% (inactive); under `Cc1nc(=S)n(-c2ccccc2)[nH]1`, 107% (inactive); under `CC(C)CC(=O)Nc1ccccc1-c1nnn(CC(=O)N2CCOCC2)n1`, 92% (inactive).
As for `O=C(c1ccccc1)N1CCCCC(Sc2nnnn2-c2ccccc2)C1=O` (stereo not given), the Her2 level is 104% (inactive).
For the molecule `CC(=O)Nc1ccccc1OCc1nnc(-c2cccs2)o1`, the Her2 level was 93% (inactive).
Take `CCOc1ccc(CN2CCN(c3cc(C)nc4c5c(C)cc(C)nc5nn34)CC2)cc1`: the Her2 level was 83.5% (inactive).
Regarding `CCSc1nnc2c(n1)OC=Nc1ccc(Br)cc1-2`, the Her2 level is 86% (inactive).
Still for that read-out and setting: in the case of `Cc1ccc2nc(SCC(=O)NCc3ccco3)c(C#N)cc2c1` it was 88.5% (inactive); in that of `CCN(CC)c1ccc2cc(NC(=O)CCC(=O)O)c(=O)oc2c1`, 99% (inactive); in that of `COc1ccc(CN(CC(=O)NCc2ccco2)C(=O)CCC(=O)Nc2nccs2)cc1`, 104% (inactive).
The same measure, in the same setting: under `CC(=O)c1cccc(NC(=O)N2C3CCC2CC(O)(c2cccnc2)C3)c1` (stereo not given) stands 98.5% (inactive); under `Cc1nc2scc(-c3cccs3)c2c(=O)n1-n1cccc1`, 107% (inactive).
On the same count and under the same terms, under `NC1=NC(c2ccc(Br)cc2)n2c(nc3ccccc32)N1` (stereo not given) stands 82% (inactive); under `CSCC[C@@H](Nc1nc(-c2ccccc2)nc2c1oc1ccccc12)C(=O)O`, 75% (inactive); under `Cc1csc(SCC(=O)NC(=O)NCc2ccccc2)n1`, 90.5% (inactive).
With `CCSc1ncc(C#N)c(=O)[nH]1`, the Her2 level was 119% (inactive).
Take `CCSc1nnc(NC(=O)CSc2ncccn2)s1`: the Her2 level was 102% (inactive).
In the case of `COc1ccc(N2CCN(CCCNC(=O)C3(S(=O)(=O)c4ccc(Cl)cc4)CC3)CC2)cc1`, the Her2 level was 96.5% (inactive).
Still for that read-out and setting: in the case of `COc1ccc(OC)c(C2=NOC(C(=O)NCCN3CCOCC3)C2)c1` (stereo not given) it was 89.5% (inactive).
For the molecule `COc1ccc(CN2CC(C(=O)NCc3ccccn3)CC2=O)cc1` (stereo not given), the Her2 level was 104% (inactive).
Still for that read-out and setting: in the case of `c1ccc(-n2ncc3c(N4CCCCC4)ncnc32)cc1` it was 90.5% (inactive).
